GDH-TPI counter-1 = inhibits GDH-TPI coupling enzymes, artifact for Mtb FBA screen; GDH-TPI coupled enzyme counterscreen, NADH absorbance; inhibition, % at 4.8 µM; 1.2% of 360,000 active; in the data active means inhibition above about 30%;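 further: 0% = DMSO wells and 100% = wells lacking the enzyme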
FBA Mtb inh = inhibits M. tuberculosis FBA enzyme; P9WQA3; purified M. tuberculosis FBA, fluorescence read-out; inhibition, % at 1 µM; 2.3% of 360,000 active;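 further: 0% = vehicle and 100% = reference inhibitor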
Target sequence (P9WQA3 whole entry, looked up): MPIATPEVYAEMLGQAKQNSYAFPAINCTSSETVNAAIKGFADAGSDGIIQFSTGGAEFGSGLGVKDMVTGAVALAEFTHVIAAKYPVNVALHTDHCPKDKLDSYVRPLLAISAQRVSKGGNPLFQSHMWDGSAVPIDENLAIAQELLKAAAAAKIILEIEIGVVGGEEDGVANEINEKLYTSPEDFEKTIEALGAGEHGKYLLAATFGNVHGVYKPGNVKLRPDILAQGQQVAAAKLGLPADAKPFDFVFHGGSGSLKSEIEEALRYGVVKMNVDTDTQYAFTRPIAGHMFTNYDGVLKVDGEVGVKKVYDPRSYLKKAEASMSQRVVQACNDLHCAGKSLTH
CCHFV vOTU inh = CCHFV vOTU protease inhibition; Pep-AMC fluorescence; inhibition, % at 11.5 µM; 0.55% of 370,000 active; AID 651958; in the data active means inhibition above about 30%; further: 0% = vehicle wells with enzyme and 100% = no enzyme wells
RecA intein inh = blocks M. tuberculosis RecA intein splicing. P9WHJ3. cell-free RecA intein splicing, fluorescence. inhibition, % (test concentration not listed). 0.75% of 290,000 active; in the data active means inhibition above about 30%;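 further: 0% = vehicle wells and 100% = reference inhibitor control wells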
VHR inh abs = inhibitors of human VHR1 phosphatase (DUSP3) | recombinant VHR phosphatase, pNPP absorbance | P51452 | 0.52% of 290,000 active | inhibition, % at 13.3 µM; in the data active means inhibition above about 50%
Target sequence (P51452 whole entry, looked up): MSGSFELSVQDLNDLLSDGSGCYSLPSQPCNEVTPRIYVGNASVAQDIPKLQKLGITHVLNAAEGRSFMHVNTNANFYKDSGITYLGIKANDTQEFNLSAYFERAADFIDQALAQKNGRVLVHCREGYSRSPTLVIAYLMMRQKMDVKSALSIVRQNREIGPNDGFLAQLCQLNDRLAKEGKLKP
3CLpro inhibitor = SARS-CoV 3CLpro protease inhibition; P0C6X7; recombinant SARS-CoV 3CLpro, quenched FRET peptide cleavage; inhibition, % at 6 µM; 0.14% of 290,000 active; AID 1706; in the data active means inhibition above about 12%
Mtb FBA confirm = Mtb FBA inhibition, confirmed; 78% of 5,600 active; inhibition, % at 1 µM; shares compounds with FBA Mtb inh; purified M. tuberculosis FBA, fluorescence read-out; AID 651616;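 further: 0% = vehicle wells and 100% = reference inhibitor wells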
GDH-TPI counter-2 = inhibits GDH-TPI coupling enzymes, flagging Mtb FBA hits | GDH-TPI coupled enzyme counterscreen, fluorescence | shares compounds with FBA Mtb inh | 81% of 5,600 active | inhibition, % at 1 µM | AID 652141; in the data active means inhibition above about 10%
Starred values were filed as active, the others as inactive; / = no result shown; + = active, no number. Shown are actives, neighbours in structure and some others; about 4.7% of the full set was active somewhere. Unless noted, no stated cut-off is given here; in the data, active means inhibition above about 27%; inactive means the rest.

SMILES	GDH-TPI counter-1	FBA Mtb inh	CCHFV vOTU inh	RecA intein inh	VHR inh abs	3CLpro inhibitor	Mtb FBA confirm	GDH-TPI counter-2
Cc1cccc(OCC(=O)NCc2ccncc2)c1C	3.4	0.7	2.9	-14.6	-1.9	-1.2	/	/
CC(C)n1cnc2c(Nc3cccc(Cl)c3)nc(NCCCO)nc21	1.3	33.5*	8.1	1.3	-8.7	/	130.3*	98.0*
CC(=O)C1=C(C)OC(N)=C(C#N)C1c1cccnc1 (configuration not stated)	-2.8	-3.2	8.9	-10.1	-3.2	1.2	/	/
COc1ccccc1-c1c(-c2ccc(OCC(=O)NN)cc2O)n[nH]c1C(F)(F)F	-8.4	-0.2	6.8	2.7	5.4	2.2	/	/
CNc1ccc2ncc(-c3ccccc3C(C)=O)n2n1	23.0	-1.4	-8.4	/	/	/	/	/
CCOC(=O)c1ccc(Oc2coc3cc(O)ccc3c2=O)cc1	7.4	27.9*	-32.9	-0.6	5.3	5.1	160.8*	122.8*
COc1ccc(CC(NC(C)=O)C(=O)NC2CCN(c3nc(C)cc(C)c3C#N)CC2)cc1OC (configuration not stated)	-0.6	31.1*	-28.7	2.6	9.1	5.9	161.7*	120.9*
CN1CCCN(C(=O)c2ccc(Br)cc2)CC1	-2.5	-0.1	-8.3	0.9	34.8	-2.6	/	/
COc1ccc2oc(-c3ccccc3)cc(=O)c2c1	11.8	78.8*	-56.5	/	/	/	133.9*	100.1*
CCc1ccc(OCC(=O)NCc2ccco2)c(Br)c1	13.9	0.0	13.5	6.6	21.8	7.6	/	/
Cc1ccc(C)c(/C=N/n2cc(-c3ccccc3)[nH]c2=S)c1	1.2	43.4*	4.8	-2.3	22.3	3.5	+	+
CCC(c1nnnn1-c1c(C)cccc1C)N1CCN(CCN2CCOCC2)CC1 (configuration not stated)	/	/	10.1	/	/	/	/	/
OC[C@@H]1CN(Cc2cccnc2)C[C@H](n2cnc3c(NC4CCCC4)ncnc32)O1	11.1	0.3	-7.7	/	/	/	/	/
Cc1ccc(C2(C)NC(=O)N(CC(=O)Nc3ccccc3C(=O)NC3CCCC3)C2=O)cc1 (configuration not stated)	2.1	-0.5	2.2	2.6	/	/	/	/
Cc1cc(=O)oc2cc(OCC(=O)NC3(C#N)CCCCC3)ccc12	11.5	77.1*	-68.5	/	/	/	58.4*	57.6*
C/C=C(/C)C(=O)O[C@H]1[C@@H](O)c2c(ccc3ccc(=O)oc23)OC1(C)C	20.2	34.3*	-13.4	-0.6	12.4	-3.6	92.8*	79.5*
O=C1C(Cl)=C(Nc2ccccc2)C(=O)c2ccccc21	13.6	-4.2	22.1	2.2	-4.5	3.6	/	/
CCCCS(=O)(=O)NCC1CCN(C(=O)C(=O)c2cc3ccccc3o2)CC1	/	/	4.5	/	/	/	/	/
Cn1c(=O)c2cc(NC(=O)CCc3ccc4c(c3)OCO4)ccc2n1Cc1ccc(F)cc1	5.4	85.1*	-36.9	/	/	/	47.7*	21.0*
Cc1ccc(-c2nnc3c(C(F)(F)F)nc4ccccc4n23)cc1	-1.4	59.9*	-5.1	0.8	12.7	7.4	+	+
Cn1ccc2c(-c3cccc4ccccc34)cc3c(c21)C1CCC3O1 (configuration not stated)	/	57.6*	-14.5	/	/	/	60.0*	41.5*
CCN(CC)CCCNC(=O)c1oc2ccc3c(c2c1C)C(O)CC(C)(C)O3 (configuration not stated)	13.6	43.8*	-13.7	-1.4	82.7	0.4	54.6*	42.9*
Cc1nnc(NC(=O)c2oc3ccccc3c2C)s1	3.2	-0.3	10.2	1.0	0.3	1.9	/	/
O=c1cc(CN2CCc3ccccc32)c2ccc(O)cc2o1	6.2	40.9*	-21.9	/	18.5	-0.2	3.4	1.7
CN(C(=O)Cn1c(=O)oc2ccccc21)C1CCCCC1	-5.5	0.2	-1.2	/	/	/	/	/
SMILES	GDH-TPI counter-1	FBA Mtb inh	CCHFV vOTU inh	RecA intein inh	VHR inh abs	3CLpro inhibitor	Mtb FBA confirm	GDH-TPI counter-2
O=C(O)c1cc(-c2c[nH]c3ccccc23)nc2cc3ccccc3cc12	16.9	55.2*	-2.3	-8.1	6.2	-0.2	75.5*	75.0*
CCCCNC(=O)C1(C)CCC(=O)N1C1CCN(Cc2ccccc2)CC1 (configuration not stated)	/	1.4	6.6	/	/	/	/	/
COc1ccc(CCN(C)C(=O)c2cc(=O)c3ccccc3o2)cc1OC	3.0	50.2*	-1.7	-1.5	22.4	-0.7	-22.1	-17.7
COc1ccc(CNC(=O)C2CCCN(c3nc4ccccc4o3)C2)cc1 (configuration not stated)	/	/	6.6	/	/	/	/	/
COc1ccc2c(C)c(C(=O)N3CC[C@@H](N4CCC(O)CC4)[C@H](O)C3)oc2c1	-0.4	45.5*	-8.3	-0.3	27.3	-2.2	105.4*	81.5*
Cc1[nH]c2c(ccc3cccnc32)c1C	26.9	5.6	-5.5	-3.5	9.0	5.5	/	/
Cc1oc2c(CN3CCOCC3)c(O)ccc2c(=O)c1-c1ccc(Cl)cc1	28.4	64.9*	-51.2	-1.2	22.4	0.8	37.2*	22.3*
CCCCCCCC[n+]1c(C)n(-c2ccccc2)c2ccc(NC(C)=O)cc21	-3.4	2.5	1.6	5.7	21.9	-0.3	/	/
COCCN1C[C@@H](CO)O[C@@H](n2cnc3c(N4CCCC4)ncnc32)C1	4.4	-0.2	8.6	/	/	/	/	/
CCN(CC)CCOc1cc2c(nn1)Oc1ccccc1N2C	27.1	56.3*	-51.1	-4.4	35.7	-3.5	164.0*	153.5*
COc1cccc(/C=C/C(=O)OCC(=O)NC2CC2)c1	-1.1	27.8*	-15.2	/	/	/	-0.8	-3.2
CCCCn1c(-c2ccc(OC)cc2)nc2c(=O)n(C)c(=O)[nH]c21	-4.4	57.8*	-17.4	-0.6	20.6	0.9	106.7*	105.9*
CCc1nc2c(OCc3ccc(C#N)cc3)cccn2c1N(C)C(=O)c1cccs1	9.1	-2.0	14.4	/	/	/	/	/
c1ccc(C[n+]2cccc3c4ccccc4ccc32)cc1	5.8	40.5*	-65.7	-2.4	43.5	0.5	+	+
